# Source: PubChem BioAssay (NCATS)
# Inconclusive results are not listed. Active and inactive are the calls of the source. The call rests on the fitted dose curve; in most records, active means well fitted cell-killing curve with a large enough effect; inconclusive means small, poorly fitted or top-dose-only effect, or effect the other way; inactive means no such curve, though single readings can be large or run the other way.
# Experiment: Viability qHTS for spleen associated tyrosine kinase inhibitor (SYKi) naive MV4-11 cells (AID 1963823); further: nearly all actives have a fitted effect of over 40% in size
# Conditions: MV4-11 AML viability, CellTiter-Glo luminescence, 72 h; series mostly up to 45 µM; viability (% of control): at the top concentration
# In short: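 SYKi-naive MV4-11 AML cells, 500 per well, were exposed to library compounds for 72 hr at 37 C, 5% CO2. Viability was then read by CellTiter-Glo luminescence after 10 min at room temperature.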
# Potency means the concentration at half of the fitted maximal effect.
SMILES,viability (% of control),Potency
COC1=CC(=O)C[C@@H](C)[C@]12Oc1cc(OC)cc(OC)c1C2=O,77.9% (inactive),
O=C(Nc1ccc(S(=O)(=O)Nc2ccccc2Cl)c(Cl)c1)c1ccccn1,61.1% (inactive),
O=S(=O)(c1ccccc1)c1cnc2c(N3CCNCC3)cccc2c1,51.8% (inactive),
CC1CC(=O)C2C(O)(C1)CC(O)C13OC1c1c(O)cccc1C(=O)C23O (stereo not given),,14.3 µM (active)
CC[C@@H](C)[C@H]1C(=O)O[C@H](C(C)C)C(=O)N(C)[C@@H](C(C)C)C(=O)O[C@H](C(C)C)C(=O)N(C)[C@@H](C(C)C)C(=O)O[C@H](CC(C)C)C(=O)N1C,,1.53 µM (active)
COC(=O)Cc1cc2c(c([N+](=O)[O-])c1)N(C(=O)CC[C@H](N)C(=O)O)CC2,85.7% (inactive),
CC1=CCC2C(C)(CO)CCCC2(C)C1CC12OC1C(O)C(CO)=CC2O (stereo not given),79.7% (inactive),
CC[C@@H](O)C[C@@H]1C(C)=C[C@@H]2CCCC[C@@H]2[C@@]1(C)C(=O)O,71% (inactive),
CC(C)(C)c1ccc(S(=O)(=O)Nc2ccc(-n3ccnc3)cc2)cc1,,10.3 µM (active)
Cc1ccc(Cl)cc1N(CC(=O)Nc1c(F)cccc1F)S(C)(=O)=O,,5.17 µM (active)
CC(=O)OC[C@]12[C@H](OC(C)=O)[C@H](OC(=O)c3ccccc3)[C@@H]3[C@@H](OC(C)=O)[C@]1(OC3(C)C)[C@H](C)C[C@H](OC(C)=O)[C@@H]2OC(=O)c1ccccc1,24% [at 17.3 µM] (inactive),
CCCc1cc(C)n(C)c(=O)c1CN(C)C(=O)c1cc(-c2ccc(N3CCN(C(C)C)CC3)nc2)cc2c1cnn2C(C)C,65.8% (inactive),
C=CS(=O)(=O)NC1CCN(C(=O)CNc2cc(I)c(Cl)cc2OC)CC1,,3.26 µM (active)
O=S1(=O)CCN(Cc2cc(NCC3CCOCC3)c3[nH]c(-c4ccccc4)cc3c2)CC1,3.26% (inactive),
O=C1NC(=O)C(c2cn(-c3ccccc3)nc2-c2ccc(F)cc2)N1 (stereo not given),73.3% (inactive),
CCC(CC)C(=O)Nc1sc2c(c1C#N)CCC(C(C)(C)CC)C2 (stereo not given),,2.06 µM (active)
C[C@H](CCC(=O)O)[C@H]1CC[C@H]2[C@@H]3C[C@H](O)[C@@H]4C[C@H](O)CC[C@]4(C)[C@H]3CC[C@]12C,89.5% (inactive),
O=C1c2ccccc2-c2nc3nnnn3nc21 (tested in a mixture with another compound),,0.092 µM (active)
Cc1occc1C(=O)n1ccnc1,65% (inactive),
Cn1ccc(NC(=O)c2cc(Oc3ccc(C(=O)N4CCC4)c(F)c3)c3c(c2)OC(C)(C)C3)n1,54% (inactive),

SMILES,viability (% of control),Potency
CCOC(=O)C1=Cc2ccc(C(F)(F)C(F)(F)F)cc2N=C(N)C1,,20.6 µM (active)
CC/C=C\CCO[C@@H]1O[C@H](CO)[C@@H](O)[C@H](O)[C@H]1O,86.8% (inactive),
CCOc1nc(NC(=O)Cc2cc(OC)ccc2OC)cc(N)c1C#N,93.1% (inactive),
C=C1C(=O)O[C@@H]2CC(C)=C([C@@H](C)CCCOC(C)=O)[C@@H](O)[C@H]12,71.7% (inactive),
O=S(=O)(NC1CCNCC1)c1cc(S(=O)(=O)c2ccccc2)ccc1C(F)(F)F,84.7% (inactive),
CN(C)CCCCC(=O)Nc1ccc(NC(=S)NC(=O)c2ccc(C(C)(C)C)cc2)cc1,,1.3 µM (active)
CC1CCC2C(C)(C)CC(C)(CO)C2(O)C1C(=O)O (stereo not given),62.2% (inactive),
CC/C=C/CC1=C(CCCCCCCC(=O)O)CCC1=O,59.7% (inactive),
COC(=O)C1=C(C)NC(C)=C(C(=O)OCCN(C)Cc2ccccc2)C1c1cccc([N+](=O)[O-])c1 (stereo not given),,11.9 µM (active)
CC(=O)OC1CC(C(C)(C)O)OC2CCC3(C)OC4=C(C(=O)C=C5C(C)C(OC(C)=O)C6(C)C(C)OC546)C(O)C3C12C (stereo not given),69% [at 17.3 µM] (inactive),
O=C(CC(c1ccccc1)c1ccccc1)N1CCN(C(c2ccccc2)c2ccccc2)CC1,,13 µM (active)
COc1ccc(C(=O)CC(=O)O)c2c1C=CC(C)(C)O2,70% (inactive),
CC1=C2CC(=O)C(C)CC/C=C(\C)CC2OC1=O (stereo not given),102% (inactive),
Cc1ccc(Cc2c(C)nc3nc(SCC(=O)NCCN4CCNCC4)nn3c2C)cc1,73.7% (inactive),
CN(C)Cc1ccc(-c2cnn3c(-c4cccc(NC(=O)c5cccc(C(F)(F)F)c5)c4)ccnc23)cc1,,2.91 µM (active)
CC(C(O)/C=C/C(C)(C)O)C1CCC2(C)C3C(=O)C=C4C(CCC(O)C4(C)C)C3(C)CCC12C (stereo not given),82.3% [at 17.3 µM] (inactive),
CN1CCCN(C(=O)c2cccc(-c3ccc(/C=C4\C(=O)Nc5ccc(Cl)cc54)o3)c2)CC1,,0.184 µM (active)
CC1=C2C(=O)O[C@@H](c3ccoc3)[C@]2(C)CCC1,73.7% (inactive),
C=CC(C)(O)CC[C@H]1C(=C)CCC2[C@](C)(C(=O)O)CCC[C@@]21C (stereo not given in full),71.4% (inactive),
O=C(Nc1cc(-c2ccccc2)nn1-c1ccccc1)c1ccc([N+](=O)[O-])cc1,76% (inactive),
